Screens deposited in PubChem by Buhrlage Lab, Dana-Farber Cancer Institute and Novartis Institutes for BioMedical Research (Cambridge, Mass).
USP7 inh: human USP7 deubiquitinase inhibition. AID 1645854. Q93009. actives 0.3% (n = 47,000). purified USP7, Ub-rhodamine cleavage fluorescence. inhibition, % at 20 µM
USP10 inh: inhibitors of human USP10 deubiquitinase | Q14694 | purified USP10, Ub-rhodamine fluorescence, 60 min | inhibition, % at 20 µM | actives 1.1% (n = 47,000)
USP8 inh: inhibitors of human USP8 deubiquitinase. actives 4.2% (n = 47,000). purified USP8, Ub-rhodamine cleavage fluorescence, 30 min. P40818. inhibition, % at 20 µM. AID 1645853
UCHL1 block: human UCHL1 deubiquitinase inhibition | actives 0.2% (n = 47,000) | purified UCHL1, Ub-rhodamine cleavage fluorescence | P09936 | inhibition, % at 20 µM
An asterisk follows results filed as active. Sampled rows, rich in hits. Any-hit rate of the full collection: about 4.6%. Rule as the data show it: active = inhibition above about 30%; inactive = the rest.

SMILES	USP7 inh	USP10 inh	USP8 inh	UCHL1 block
O=C(Cc1cccs1)Nc1cc(F)c2nc(N3CCOCC3)ccc2c1	3	0	-5	5
Cc1cc(NC(=O)Cn2c(=O)n(CCCCCC(=O)NCc3ccc4c(c3)OCO4)c(=O)c3sccc32)n[nH]1	5	6	5	0
COc1cc2nc(CN3CCN(c4ccccc4F)CC3)[nH]c(=O)c2cc1OC	1	-5	-2	1
Cc1nc2ccccn2c(=O)c1NC(=O)Cc1ccc(Cl)cc1	-38	1	3	0
COc1cc(OC)cc(C(=O)NCCC2CCN(C(=O)c3ccc(C)cc3)CC2)c1	5	-3	7	2
O=C(Nc1ccc(-n2cccc2)cc1)c1cccc([N+](=O)[O-])c1	0	19	31*	-4
Cc1ccc(NC(=O)Cc2nnc3c(-c4nc(C5CC5)no4)cccn23)c(C)c1	7	8	65*	9
O=C(Nc1ccccc1-c1nc(-c2ccccn2)no1)c1cc(Cl)ccc1Cl	19	15	83*	7
Cc1cccc(NC(=O)[C@@H]2CCCN2C2=NS(=O)(=O)c3ccccc32)c1C	3	7	46*	2
O=C(NCc1ccccc1)N1CCC(c2nc(-c3ccccc3)no2)C1 (stereo not drawn)	-2	2	2	2
COc1ccc(Nc2nc(C(=O)NCc3ccc4c(c3)OCO4)cc3occc23)cc1	-6	33*	67*	7
COC(=O)CC1CC2=C(C(=O)c3c(O)cccc3C2=O)C(C)O1 (stereo not drawn)	-132	-13	-46	5
CN(C)C(=O)CN1C(=O)c2ccccc2C1c1c(-c2ccccc2)[nH]c2ccccc12 (stereo not drawn)	-9	-3	20	2
Cc1ccccc1CN1C[C@@H]2c3nc(NCC4CC4)ncc3CS(=O)(=O)[C@@H]2C1	-20	-8	35*	0
Cc1ccc(S(=O)(=O)Nc2ccc(Cl)cc2)cc1NC(=O)CC(=O)c1ccccc1	-5	27	51*	3
Cc1ccc(C)c(C(=O)NC2CCN(Cc3c(C)noc3C)C2)c1 (stereo not drawn)	1	-3	-5	-2
O=C(/C=C/c1c(F)cccc1Cl)N1CCc2ccccc2C1	0	9	93*	6
O=C(Nc1ccccc1F)c1cncc(NS(=O)(=O)c2ccccc2)c1	4	0	8	6
COc1cccc(C(CC(=O)Nc2ccc3c(c2)OCCO3)n2cccc2)c1 (stereo not drawn)	-3	11	-43	32*
CC(C(=O)Nc1cccc2ccccc12)(C(F)(F)F)C(F)(F)F	-8	-5	9	-3
C(=C\c1nc(-c2cccc(-c3ccn[nH]3)c2)no1)/c1ccco1	31*	-13	35*	12
CC(=O)Nc1ccc(SCc2nc3ccccc3nc2C)cc1	1	-1	39*	2
Cc1sc2nc(SCC(=O)Nc3ccccc3O)n(Cc3ccco3)c(=O)c2c1C	9	21	54*	8
Cc1c(C(=O)N2CCCC2)nnn1-c1cccc2c1CCN(CC1CC1)C2	-20	-11	3	-17
CCN(c1ccccc1)S(=O)(=O)c1nnc(NC(=O)COc2ccc(Cl)cc2)s1	7	0	39*	-4
SMILES	USP7 inh	USP10 inh	USP8 inh	UCHL1 block
CS(=O)(=O)Nc1cccc(CNC(=O)c2nc(-c3ccccc3)n(-c3ccccc3)n2)c1	-2	1	38*	-1
O=C1CC(c2cc(F)ccc2F)c2cc3c(cc2N1)OCCO3 (stereo not drawn)	-10	2	6	2
CCOc1cc(C2Nc3ccccc3C(=O)N2c2ccc3c(c2)OCO3)ccc1O (stereo not drawn)	-2	2	31*	5
COc1ccc(C(=O)O)cc1S(=O)(=O)N1CCCc2ccccc21	-3	0	80*	2
Cc1cccc(-n2nnc3c(=O)n(CC(=O)Nc4ccc5c(c4)OCO5)cnc32)c1	10	8	31*	2
Cc1cc(NC(=O)Cn2c(=O)n(Cc3ccco3)c(=O)c3ccc(C(=O)NCCc4ccccc4)cc32)n[nH]1	3	66*	87*	18
CS(=O)(=O)N1CCN(Cc2ccc(=O)n(CC3CC3)c2)CC1	0	-2	48*	3
Cc1ccc(CNC(=O)NC2CCN(c3ccccc3)C2=O)cc1 (stereo not drawn)	9	6	32*	3
Cc1ccc(CNc2nc(-c3cccnc3)nn2S(C)(=O)=O)cc1	-2	1	3	3
Cc1cccc(-c2cc(C(=O)Nc3ccccc3F)[nH]n2)c1O	11	13	24	5
Cc1ccccc1S(=O)(=O)N1CCCCCC1c1sccc1C (stereo not drawn)	13	0	0	2
CC(=O)Nc1cc(NC(=O)CSc2nnc(-c3ccco3)c(-c3ccco3)n2)ccc1C	-81	-3	73*	16
Cc1ccc(C2c3c(C)nn(-c4ccccc4)c3Oc3ncn4nc(-c5ccccc5O)nc4c32)cc1 (stereo not drawn)	6	-1	41*	0
Cc1cc(N2CCN(c3ncccn3)CC2)nc2ccc(NC(=O)C3CC3)cc12	-6	0	-12	0
O=C(Cn1c(=O)n(Cc2ccccc2)c(=O)c2cc(Cl)ccc21)NCC1CCCO1 (stereo not drawn)	-29	0	-6	-3
COc1ccc(C2c3[nH]c4ccccc4c3C[C@@H]3C(=O)N(Cc4ccco4)CC(=O)N23)cc1 (stereo partly drawn)	-21	-5	-35	-6
C[C@]12CN(Cc3cccc4cccnc34)C[C@H]1NC(=O)c1ccccc1C2=O	1	0	44*	0
CCc1ccccc1NC(=O)c1c(O)c2cnn(C)c2[nH]c1=O	-1	0	84*	-2
COc1ccc(-c2nc(C3CC3)nc3c2CCNCC3)cc1	-4	-1	1	-1
COc1cccc(C2C3=C(CC(c4ccc(Cl)cc4)CC3=O)Nc3ccccc3N2C(=O)CCC(=O)O)c1 (stereo not drawn)	-16	6	-94	2
Cc1ccc(NC2c3ccccc3C(=O)N2c2ccccn2)cc1 (stereo not drawn)	-10	1	-24	2
CCN1C[C@@H]2C[C@]2(c2ccccc2OC)C(=O)c2ncccc21	-8	-4	94*	1
O=C1c2ccccc2CCN1C1CCN(Cc2cnc3ccccc3n2)CC1	0	-4	-28	-2
N#Cc1c(Cl)cccc1Oc1ccc(S(=O)(=O)N2CCC(O)CC2)cc1	-12	-1	0	0
CCc1ccc(NC(=O)Cn2c(=O)n(C)c(=O)c3nscc32)cc1	-2	-3	3	9
NS(=O)(=O)c1cccc(NC(=O)/C=C/c2cn(-c3ccccc3)nc2-c2cccc([N+](=O)[O-])c2)c1	19	63*	71*	5
COc1cc(O)cc2c1C(=O)OC(C)CCCCCCC2 (stereo not drawn)	24	38*	9	1
C[C@H]1CN(C(=O)Nc2ccc3c(c2)CCC3)C[C@@H]1c1nc(-c2ccncc2)no1	0	1	-1	2
COC(=O)c1sccc1S(=O)(=O)Nc1ncc(C)cc1Br	4	-4	11	6
O=C(COc1ccc(Cl)cc1Cl)Nc1ccc2[nH]c(=O)[nH]c2c1	21	31*	51*	0
